# Bioassay records as filed in PubChem BioAssay.
# Tb PGK inh: blocks T. brucei phosphoglycerate kinase; AID 602233; PGK/GAPDH coupled, Kinase-Glo luminescence, 60 min; hit rate 0.043% among 380,000; Potency, µM (top dose mostly 57.5 µM), hits mostly inhibitors; note: nearly all actives have a fitted effect of over 60% in size
#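 Recombinant glycosomal PGK reaction used 1,3-bisphosphoglycerate generated in-well by GAPDH (100nM final) in 100mM TEA pH 7.6, 5mM MgCl2, 0.01% Tween-20. After 60 minutes at room temperature, ATP was read by Kinase-Glo Plus luminescence end-point.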
# GLS inh: blocks human kidney-isoform glutaminase activity | AID 624170 | O94925 | GLS enzymatic activity, qHTS titration | hit rate 0.21% among 410,000 | Potency, µM (highest dose often 45.5 µM), actives largely listed as inhibitors
#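 Two-point fluorescence kinetic (t0, 30 min RT) for hKGA; glutamate detected via glutamate oxidase–HRP–Amplex Red. Substrate: 1 mM L-glutamine solution; buffer 45 mM KH2PO4, pH 8.2.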
# RECQ1 inh: RECQ1 (human) helicase inhibition; AID 2549; Potency, µM (highest dose often 57.3 µM), most hits filed as inhibitors; P46063; hit rate 0.54% among 240,000; RECQ1 DNA unwinding, red fluorescence kinetic read; note: nearly all actives have a fitted effect of over 30% in size
#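 50 nM RECQ1T1 preincubated 15 min with compound in Tris pH 8.0 buffer with MgCl2, DTT, Tween-20 and 2.5 ug/ml poly(dI-dC); started with 200 nM TAMRA/BHQ-2 forked duplex and 2 mM ATP. Unwinding read as fluorescence (525/598 nm), two reads 2 h apart.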
# APE1 inh: blocks human APE1 abasic DNA cleavage; P27695; recombinant APE1, TAMRA/BHQ-2 abasic DNA cleavage fluorescence; Potency, µM (series often up to 65.8 µM), actives largely listed as inhibitors; hit rate 0.35% among 350,000; AID 2517; note: nearly all actives have a fitted effect of over 55% in size
# Target sequence (P27695 whole entry, looked up): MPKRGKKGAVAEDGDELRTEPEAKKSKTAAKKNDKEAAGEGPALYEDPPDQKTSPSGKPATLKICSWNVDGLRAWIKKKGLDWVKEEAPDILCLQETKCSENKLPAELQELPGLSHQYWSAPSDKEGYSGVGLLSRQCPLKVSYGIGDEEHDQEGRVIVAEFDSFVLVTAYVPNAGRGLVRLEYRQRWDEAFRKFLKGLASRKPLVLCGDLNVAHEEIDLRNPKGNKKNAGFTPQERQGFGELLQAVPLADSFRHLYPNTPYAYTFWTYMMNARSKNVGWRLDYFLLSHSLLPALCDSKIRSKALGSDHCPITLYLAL
#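 Substrate: short duplex with […] THF abasic site, 5'-TAMRA and 3'-BHQ-2, 50 nM final. APE1 at 0.75 nM, preincubated 15 min RT with compound. Fluorescence increase from first to third read measured activity.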
# BLM inh: inhibitors of human Bloom syndrome helicase BLM; recombinant BLM DNA unwinding, fluorescence dequenching; hit rate 0.2% among 350,000; P54132; Potency, µM (series often up to 56.1 µM), most hits filed as inhibitors; note: nearly all actives have a fitted effect of over 35% in size
# FEN1 inh-1: inhibitors of human flap endonuclease 1 | P39748 | Recombinant FEN1 flap cleavage, fluorescence, 15 min | Potency, µM (series often up to 114 µM), actives largely listed as inhibitors | hit rate 0.35% among 390,000 | AID 588795; note: nearly all actives have a fitted effect of over 65% in size
# Target sequence (P39748 whole entry, looked up): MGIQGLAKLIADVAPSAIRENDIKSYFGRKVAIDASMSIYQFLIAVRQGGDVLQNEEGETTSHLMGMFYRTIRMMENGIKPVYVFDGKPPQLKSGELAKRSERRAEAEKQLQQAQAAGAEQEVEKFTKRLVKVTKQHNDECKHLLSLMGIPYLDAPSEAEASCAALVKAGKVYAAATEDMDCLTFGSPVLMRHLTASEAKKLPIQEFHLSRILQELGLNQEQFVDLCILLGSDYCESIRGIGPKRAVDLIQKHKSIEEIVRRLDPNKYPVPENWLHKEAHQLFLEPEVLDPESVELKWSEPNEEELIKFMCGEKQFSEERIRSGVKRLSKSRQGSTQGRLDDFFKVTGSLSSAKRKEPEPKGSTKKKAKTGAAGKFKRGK
#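 Reaction started by adding substrate (50 nM final) to 10 nM enzyme after 15 min room-temperature compound preincubation. Reads at 0 and 15 min, with data normalized and fitted to a four-parameter Hill equation.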
# FEN1 inh-2: confirmation of human FEN1 inhibitors; hit rate 79% among 880; Potency, µM, most hits filed as inhibitors; shares compounds with FEN1 inh-1; FEN1 flap cleavage, TAMRA/BHQ2 fluorogenic DNA substrate; note: nearly all actives have a fitted effect of over 60% in size
# Hits are given with their value; i = inactive; ? = inconclusive; nt = not tested or not shown; [ ] = dose if it differs, or a comment. A selection: hits, their analogues and other compounds. The true share with any hit is near 0.86%. Calls come from the whole dose curve; as a rule, active = well fitted curve in the direction sought with a large enough effect; inconclusive = small, poorly fitted or top-dose-only effect, or another doubt; inactive = no such curve, though single readings can be large; an effect the other way counts as inactive or inconclusive.
SMILES,Tb PGK inh,GLS inh,RECQ1 inh,APE1 inh,BLM inh,FEN1 inh-1,FEN1 inh-2
O=C1c2ccccc2C(=O)c2c(O)ccc(O)c21,nt,nt,i,i,i,nt,nt
C#CCCCO/N=C1/C[C@@H](O)[C@@H](O)[C@@H]2[C@@H]3C(=O)N(C4CCCCC4)C(=O)[C@H]3CC[C@@H]12,nt,nt,i[11.5 µM],?,i[12.4 µM],nt,nt
Nc1ccc(O)c2c1C(=O)c1ccccc1C2=O,?,7.9µM,i,i,14µM,35µM,43
CCCc1cc(=O)oc2cc(OCC(=O)Nc3ccc(S(N)(=O)=O)cc3)ccc12,?,i,nt,?,?,?,67.5
O=C(C[n+]1c(Cl)cc(Cl)c2ccccc21)c1ccccc1,nt,nt,nt,nt,nt,i,nt
CCc1nnc(NS(=O)(=O)c2ccc(NC(=S)Nc3ccc(F)cc3)cc2)s1,i,i,i,i,i,i,nt
CCCCC(=O)OCC(=O)[C@]1(O)Cc2c(O)c3c(c(O)c2[C@H](OC2CC(NC(=O)C(F)(F)F)C(O)C(C)O2)C1)C(=O)c1c(OC)cccc1C3=O (stereo partly specified),nt,i,nt,nt,i,nt,nt
CC(=O)c1cc(-c2ccccc2)n(CCC(=O)NC(C)c2ccccc2)c1C (stereo unspecified),i,i,nt,nt,i,i,nt
O=C1NC2CCCCN2C12CCN(CCCN1c3ccccc3CCc3ccc(Cl)cc31)CC2 (stereo unspecified),nt,i,nt,nt,nt,nt,nt
CCOC(=O)C1=C(C)N=c2s/c(=C\c3ccc(OCC(=O)O)cc3)c(=O)n2C1c1ccc(Cl)cc1 (stereo unspecified),?,?,nt,11µM,?,?,76
O=c1[nH]c(=S)[nH]c2c1C(c1ccc(Br)cc1)c1c([nH]c(=S)[nH]c1=O)O2,?,?,nt,i,i,17.8µM,2.13
COc1cc2c(c(OC)c1OC)-c1c(cc3c(c1OC)OCO3)C[C@@H](C)[C@](C)(O)C2,nt,i,nt,nt,nt,nt,nt
CCCCC(=O)N1C(C)CCC1C (stereo unspecified),i,i,nt,nt,nt,nt,nt
Cc1cccc(C)c1NC(=O)C(=O)NCC(c1cccnc1)N1CCc2ccccc21 (stereo unspecified),i,i,nt,nt,i,i,nt
O=C1C=CC(=O)c2c(O)c(N3CCN(CCOCCO)CC3)c(Br)c(O)c21,?,i,nt,nt,nt,31.6µM,33.8
COc1ccc(C2=Nn3c(nnc3-c3ccccc3OC)SC2)cc1O[C@H]1CCOC1,nt,nt,nt,i,nt,nt,nt
Cc1ccc2[nH]cc(C(O)c3c[nH]c4ccc(C)cc34)c2c1,nt,nt,nt,nt,nt,i,nt
Cc1ccc(N2CC(C(=O)NCCC(C)C)CC2=O)cc1 (stereo unspecified),i,i,i,i,i,i,nt
O=[N+]([O-])c1ccccc1/C=N/n1c(-c2cccnc2)n[nH]c1=S,i,i,i,i,i,i,nt
O=C1c2ccccc2C(=O)c2c(O)c(O)cc(O)c21,?,?,6.3µM,19µM,i,?,38
COc1ccc(-c2cc3nc4n(c(=O)c3s2)CCC4)cc1,i,i,i,i,i,i,nt
NC(=O)C1C(=O)c2ccccc2C1(C[N+](=O)[O-])c1ccccc1 (stereo unspecified),i,i,nt,nt,nt,44.7µM,42.6
Cc1ccc2oc(=O)c3cc(C(=O)NCCCN4CCCCCC4)sc3c2c1,i,i,nt,i,i,?,?
Cc1ccc(-n2cccc2/C=C2/C(=N)N3C(=NC2=O)SN=C3S(C)(=O)=O)cc1Cl,i,i,i,i,28.2µM,?,84.9
CCNc1ccc(/C=C2\C=Cc3ccccc32)cc1,nt,nt,nt,nt,nt,i,nt
SMILES,Tb PGK inh,GLS inh,RECQ1 inh,APE1 inh,BLM inh,FEN1 inh-1,FEN1 inh-2
O=c1n(Cc2ccc(F)cc2)c2ccccc2c2nc(-c3ccccc3)nn12,i,i,nt,nt,i,i,nt
Cc1ccc2c(c1)c(/C=C/c1cc[n+](C)cc1)c(C)n2C,i,i,nt,i,i,?,34
Cc1ccc2nccnc2c1,nt,nt,nt,nt,nt,i,nt
C[C@]12CC[C@@H]3c4ccc(O)cc4CC[C@H]3[C@@H]1CC[C@H]2O,nt,nt,i,i,i,nt,nt
COc1cc2c(oc(=O)c3cc(C)cc(OC)c32)c2c(C3OC(C)C(O)C(C)(O)C3O)ccc(O)c12 (stereo unspecified),i,i,nt,nt,nt,3.5µM,0.85
CN1CCN(C2=CC3=CC(=C(C#N)C#N)CCC3CC2)CC1 (stereo unspecified),i,i,i,i,i,i,nt
O=C(Nc1nc(-c2cccs2)c(-c2ccccc2)s1)c1ccco1,i,i,i,?,i,i,nt
O=C(OC(C(=O)O)C(OC(=O)c1ccccc1)C(=O)NCc1ccccc1)c1ccccc1 (stereo unspecified),i,i,i,i,i,i,nt
O=C1NC(=S)S/C1=C/c1ccc(N2CCOCC2)o1,i,i,i,i,i,44.7µM,37.9
COc1ccc(-n2c(Cc3ccccc3)nnc2SCc2nc(-c3cccs3)no2)cc1,i,i,nt,nt,i,i,nt
Cc1cccc2c(C(O)c3c[nH]c4c(C)cccc34)c[nH]c12,nt,nt,nt,nt,nt,i,nt
CSC1=C(C#N)C(c2ccc(Cl)cc2)C2=C(CC(C)(C)CC2=O)N1 (stereo unspecified),i,i,i,i,i,i,nt
CCOC(=O)C1=C(C)N=c2s/c(=C3\C(=O)Nc4ccccc43)c(=O)n2C1c1ccc2c(c1)OCO2 (stereo unspecified),i,i,i,i,i,i,nt
CCOC(=O)c1cc2c(=Cc3ccc(N(C)C)cc3)c3ccccc3n2[n+]1C,i,i,nt,nt,nt,22.4µM,33.8
CCN1CCc2c(sc(-n3cccc3)c2C(C)NC(=O)Nc2ccccc2C)C1 (stereo unspecified),i,?,nt,nt,i,i,nt
CNC(=O)N(O)C1N(/N=C/c2ccc(C)cc2)C(=S)SC1(C)C (stereo unspecified),nt,i,nt,i,i,i,nt
O=C(NCCCN1CCCC1)c1cc2c(Cl)nc3ccccc3c2s1,i,i,i,i,i,40µM,38
CCCN1CCN(CCCNC(=O)c2cc3c(Cl)nc4ccccc4c3s2)CC1,i,i,nt,nt,i,45µM,?
COc1cccc(-c2nc(N3CCN(C)CC3)c3ccccc3n2)c1O,i,i,i,?,i,50.1µM,37.9
Cc1cc(CCC(=O)O)c(C)cc1CCC(=O)O,i,i,i,i,i,i,nt
CC(OC(=O)c1ccc([N+](=O)[O-])o1)C(=O)NC1CCCCC1C (stereo unspecified),i,i,nt,i,nt,13µM,6
CCC(=O)Nc1sc2c(c1C(=O)Nc1ccccc1C)CCC(C)C2 (stereo unspecified),i,i,nt,nt,i,i,nt
COc1cccc2c1C(=O)c1ccc3ccccc3c1C2=O,i,i,i,i,i,i,nt
CC(=O)N[C@@H](C=O)[C@H](O)[C@H](O)[C@@H](O)CO,nt,nt,nt,i,nt,nt,nt
Cc1cc2nc(N=C(N)N)nc(C)c2cc1C,nt,i,i,i,i,18µM,67
C#CCN1C(=O)S/C(=C\c2ccc(-c3ccc(C(=O)O)cc3C)o2)C1=O,?,i,nt,?,i,?,?
COc1ccc(-n2c(SCC(=O)c3ccc(Cl)cc3)nc3c([nH]c4ccccc43)c2=O)cc1,i,i,nt,nt,i,i,nt
